A selection: hits, their analogues and other compounds. The true share with any hit is near 7.5%.
B2AR arrestin: qHTS assay of beta-arrestin-biased ligands of beta2-adrenergic receptor. Potency, µM (top dose mostly 46.1 µM), inactives show at the top dose activation, actives largely listed as activators. Beta-2 adrenergic receptor (Homo sapiens), P07550. beta-arrestin recruitment to beta2AR, cell-based reporter. 330,000 compounds, 0.02% hits. AID 492947, 2010;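 also: potency is read from the fitted curve at half-maximal effect; 0% = DMSO controls and full agonism = EC100 isoproterenol or metaproterenol; nearly all actives have a fitted effect of over 65% in size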
RORg inh: qHTS for inhibitors of ROR gamma transcriptional activity. Nuclear receptor ROR-gamma (Mus musculus), P51450. 310,000 compounds, 5.4% hits. Potency, µM (doses to about 53.6 µM), without a hit: at the highest dose activity change, negative = inhibition, hits mostly inhibitors. Drosophila S2 Gal4-RORgamma UAS-luciferase reporter, 20 h; also: potency is read from the fitted curve at half-maximal effect; nearly all actives have a fitted effect of over 60% in size
Target sequence (P51450 whole entry, looked up, the tested form may be a part): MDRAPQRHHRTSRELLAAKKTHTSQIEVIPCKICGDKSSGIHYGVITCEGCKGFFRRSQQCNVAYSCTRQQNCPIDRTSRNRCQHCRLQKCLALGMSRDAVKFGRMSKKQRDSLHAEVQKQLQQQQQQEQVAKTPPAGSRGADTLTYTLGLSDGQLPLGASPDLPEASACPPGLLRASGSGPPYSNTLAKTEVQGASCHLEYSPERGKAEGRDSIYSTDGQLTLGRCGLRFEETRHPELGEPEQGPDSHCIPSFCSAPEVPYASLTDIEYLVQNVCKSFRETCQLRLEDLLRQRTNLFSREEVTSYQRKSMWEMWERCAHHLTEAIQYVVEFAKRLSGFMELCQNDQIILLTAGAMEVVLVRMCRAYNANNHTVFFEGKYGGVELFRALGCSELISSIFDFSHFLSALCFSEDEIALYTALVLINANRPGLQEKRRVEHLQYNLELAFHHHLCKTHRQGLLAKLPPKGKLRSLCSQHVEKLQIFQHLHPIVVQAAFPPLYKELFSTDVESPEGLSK
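Stable Schneider cell line, Gal4 DNA-binding domain fused to ROR gamma, UAS-luciferase. Cmpd 1 hr RT → CuSO4 700 uM final → 20 hr RT → luciferase reagent 10 min → luminescence.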
TSHR antagonist: Antagonists of the Thyroid Stimulating Hormone Receptor: HTS campaign; Thyrotropin receptor (Homo sapiens), P16473; TSHR-expressing cells, TSH-stimulated cAMP HTRF, 2 h; hits give low values; 330,000 compounds, 0.2% hits; activity change, negative = inhibition, % at 11.5 µM;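 active = activity change below a set negative limit, meaning inhibition stronger than a set level, cut at about -70% in these data; inconclusive = activity change between two set negative limits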
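TSHR-expressing cells were treated with compounds, then stimulated with TSH at EC80 (4nM final) for 2 hours at 37 deg C. Cellular cAMP was measured by HTRF competition between lysate cAMP and cAMP-d2 for a cryptate-labelled anti-cAMP antibody.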
Gal4-VP16 FLuc: VP16 counterscreen qHTS for inhibitors of ROR gamma transcriptional activity. Drosophila S2 Gal4-VP16 UAS-luciferase, luminescence, 20 h. Potency, µM (top dose mostly 53.6 µM), inactives show top-dose activity, negative = inhibition, usual class: inhibitors. 310,000 compounds, 3.5% hits;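 also: Gal4-VP16 expression switched on by copper sulfate through the metallothionein promoter; potency is read from the fitted curve at half-maximal effect; nearly all actives have a fitted effect of over 50% in size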
ELG1 repair inh: qHTS screen for small molecules that inhibit ELG1-dependent DNA repair in human embryonic kidney (HEK293T) cells expressing luciferase-tagged ELG1 | HEK293T ELG1-luciferase reporter, luminescence, 16 h; DNA damage induced by 5-fluorouridine | Potency, µM (series often up to 46.1 µM), for the others: top-dose activity change, negative = inhibition, usual class: inhibitors | 330,000 compounds, 2.3% hits | AID 504467, 2011; also: potency is read from the fitted curve at half-maximal effect; nearly all actives have a fitted effect of over 55% in size
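Quantitative HTS, concentration-response format. 2,000 cells/well co-treated with 5-fluorouridine and compound, 16 hr in 5% CO2 at 37 °C; ONE-Glo luminescence read after 30 min.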
* = called active by the depositor; ? = inconclusive; · = no result shown; ! = not confirmed by another sample; [ ] = another dose, or the depositor's remark. Unless noted, calls follow the shape of the dose curve; as a rule, active = well fitted curve in the direction sought with a large enough effect; inconclusive = small, poorly fitted or top-dose-only effect, or another doubt; inactive = no such curve, though single readings can be large; an effect the other way counts as inactive or inconclusive. Unless noted, % is scaled to controls: 0 for no effect and ±100 for the full control effect.

SMILES	B2AR arrestin	RORg inh	TSHR antagonist	Gal4-VP16 FLuc	ELG1 repair inh
O=C(CSc1nnc(-c2n[nH]c3ccccc23)n1-c1ccccc1)Nc1ccccc1Cl	2.7%	29.4%	-9.9	-2.9%	23.1µM*
O=C(NN=C1CCCC1)c1[nH]c2ccc(Br)cc2c1-c1ccccc1	0.1%	11.2µM*	-6.3	?	?
Cc1cc2c3c([nH]c2cc1S(=O)(=O)N1CCC2(CC1)OCCO2)CC(C)(C)CC3=O	0.5%	?	-12.4	-20.6%	20.6µM*
COc1ccccc1CNC(=O)CCNS(=O)(=O)c1cc(Br)cnc1N	-0.1%	-9.7%	1.7	-10.8%	0.8%
Cc1ccc(S(=O)(=O)N(C)CCCC(=O)Nc2ccncc2)cc1	0.1%	23.8%	-21.9	?	5.8µM*
COc1ccc(CN(C)C(C)C(=O)Nc2ccc(S(=O)(=O)N3CCCCC3)cc2)cc1F (stereo unspecified)	-0.2%	·	-5.6	·	?
O=C(CNC(=O)c1ccccc1O)N/N=C/c1cc(Br)ccc1OC(=O)/C=C/c1ccco1	-0.1%	5.62µM*	-7.8	-6.6%	4.11µM*
CC(=O)C1=C(C)NC(SCC(N)=O)=C(C#N)C1CC(C)C (stereo unspecified)	-0.3%	0.5%	-9.0	1.7%	-10.9%
CCn1c(SCC(=O)Nc2ccc(-c3nc4ccc(C)cc4s3)cc2)nnc1-c1ccccc1	-0.4%	11.2µM*	-0.5	17.8µM*	?
O=C(NC(=O)N1CCN(c2cccc(Cl)c2)CC1)c1ccccc1	0.4%	1.2%	21.1	-0.7%[0.365 µM]	-1.7%
CC1(C)Cc2c(c(-c3ccco3)nc3sc4c(NCC5CCCO5)ncnc4c23)CO1 (stereo unspecified)	0.0%	-9.1%	1.0	-19.2%	7.31µM*
CC(=O)OC1CC[C@]2(C)C(=CCC3C4CCC(C(C)CCCC(C)C)[C@]4(C)CCC32)C1 (stereo partly specified)	·	0.5%	·	11.5%	·
COc1ccc([C@H]2CC(=O)C=C(c3ccc(C(=O)O)cc3)C2)cc1OC	0.1%	·	-0.6	·	15.7%
O=C(Nc1nc2ccccc2s1)c1ccc([N+](=O)[O-])o1	-0.4%	-23.6%	0.2	-0.2%	?
O=C(Nc1ccc2[nH]ccc2c1)c1ccc(F)cc1	-1.1%	11.2µM*	6.3	?	?
CCn1c(SCC(=O)N2c3ccccc3Sc3ccccc32)nnc1-c1ccco1	-0.9%	0.5%	-4.9	-6.8%	?
Cc1ccc(C)c(S(=O)(=O)N2CCN(C(=O)c3ccc(N4CCCC4)c([N+](=O)[O-])c3)CC2)c1	-1.1%	68.1%	-15.5	-2.4%	20.6µM*
COc1ccc(OC)c2c(C)cc(C)nc12	3.7%	12.6µM*	1.9	-1.0%	2.5%
O=C(COC(=O)c1cncc(Br)c1)NC1CCCCC1	-0.3%	-17.5%	4.2	11.0%	-6.4%
O=C(Nc1nnc(C2=COCCO2)o1)c1cccc(F)c1	0.4%	0.631µM*	23.8	0.562µM*	0.8%
O=C(c1cc(C(F)(F)F)cc(C(F)(F)F)c1)N1CCC2(CCCN(Cc3nccs3)C2)CC1	·	2.7%	·	-10.1%	·
O=C(NNC(=S)NCc1ccccc1)c1ccccc1OC(F)F	-0.2%	-41.5%	12.6	?	-0.4%
C#CCOc1c(Cl)cc(/C=C2/C(=O)ON=C2C)cc1OCC	2.9%	25.8%	7.8	2.2%	-1.8%
O=C(CCN1CCOCC1)c1ccc2c(c1)OCCO2	-0.5%	?	-25.4	3.16µM*	0.8%
Cc1ccc2nc(CCl)[n+]([O-])c(-c3ccccc3)c2c1	-0.6%	?	6.9	17.7%	0.9%
SMILES	B2AR arrestin	RORg inh	TSHR antagonist	Gal4-VP16 FLuc	ELG1 repair inh
Cn1cc(Cl)c(-c2n[nH]c(=S)n2C2CCCCC2)n1	-0.1%	6.31µM*	-9.9	?	-5.6%
NC(=S)N/N=C/c1cccc(O)c1O	-0.1%	7.08µM*	0.7	?	-3.0%
C/C(CC(=O)Nc1cc(C)ccn1)=N\NC(=O)c1ccc(C)cc1	-0.3%	?	0.2	17.5%	24.2%
COCCCNC(=O)C[C@H]1C[C@H](C(=O)N(C(C)C)C(C)C)[C@@]2(C)c3[nH]c4ccc(Cl)cc4c3CCN2C1=O	-0.5%	·	3.6	·	-15.1%
NC(=O)c1cc(S(=O)(=O)NCc2ccc(F)cc2)cs1	0.0%	-4.1%	-131.6*	0.9%	0.0%
O=C(NCc1cc([N+](=O)[O-])ccc1O)c1cc(-c2ccncc2)nc2ccccc12	0.3%	14.1µM*	-34.4	8.91µM*	-17.3%
Cn1c(C(=O)N2CCC(C(=O)N3CCN(Cc4ccc5c(c4)OCO5)CC3)CC2)cc2sccc21	0.1%	?	2.3	?	7.31µM*
COc1ccc2[nH]cc(C(=O)CCl)c2c1	-0.2%	7.94µM*	-7.0	6.31µM*	?
Nc1c(Cl)ncnc1N/N=C/c1ccc(O)cc1	-0.1%	10µM*	-3.3	12.6µM*	?
CCOC(=O)Cc1csc(NC(=S)NC(=O)c2ccccc2Br)n1	3.6%	5.62µM*	17.1	3.98µM*	?
COc1cc(/C=C/C(=O)O)cc(S(=O)(=O)Nc2ccccc2Oc2ccccc2)c1OC	-0.3%	29.5%	-2.9	7.5%	0.7%
CN1CCC(OC(=O)C(Oc2ccc(Cl)cc2)Oc2ccc(Cl)cc2)CC1	·	6.9%	·	2.1%	·
COC(=O)CSc1ncnc2c1sc1nc3c(cc12)COC(C)(C)C3	0.1%	-24.5%	-2.7	-24.3%	24.6%
NC(=O)c1cc2ccccc2o/c1=N\NC(=O)c1ccc(F)cc1	0.3%	0.3%	-0.2	-8.9%	-25.7%
CC(C)CCCC(C)CCCC(C)CCCCC(C)CCCC(C)CCCC(C)C (stereo unspecified)	·	1.4%[10 µM]	·	-0.7%	·
O=C(Nc1cccc(S(=O)(=O)N2CCCCC2)c1)c1ccc(Cl)nc1	-0.8%	·	-22.0	·	20.6µM*
COc1ccc(OCC(=O)Nc2sc3c(c2C(=O)NCC2CCCO2)CCC3)cc1 (stereo unspecified)	-0.1%	9.6%	5.8	-10.9%	16.4µM*
Cc1c(C(=O)NC2CCCCC2C)oc2ccccc12 (stereo unspecified)	0.0%	11.2µM*	-20.1	5.62µM*	?
O=C(c1ccccc1)N1CCN(Cc2ccc3c(c2)OCO3)CC1	-0.1%	-31.2%	-3.9	-4.4%	-16.8%
Nc1ccccc1-c1nnc(SCC(=O)Nc2ccccc2OC(F)F)[nH]c1=O	-0.8%	·	-1.9	·	6.1%
O=C(COc1ccccc1)Nc1nnc(-c2ccco2)o1	-0.2%	15.8µM*	-10.6	?	-3.5%
COCCN(C(=O)CSc1nnc(-c2ccccc2F)o1)c1c(N)n(CC(C)C)c(=O)[nH]c1=O	0.0%	·	0.5	·	7.5%
O=C(NCc1ccccc1)c1sc(=S)n2c1[nH]c(=O)c1ccccc12	-0.4%	1.7%	-78.7*	-6.5%	-0.2%

Compound activity deposited in PubChem by National Center for Advancing Translational Sciences (NCATS).
